We go through 26 molecules from PubChem BioAssay (Tox21).

Where “and” joins values, the source holds several entries; their conditions need not be identical. Equal entries are not always repeated. Results filed as inconclusive are left out. Some compounds were tested as several samples or in several runs, with calls that do not always agree. Calls of active or inactive are those of the source. Unless noted, the call rests on the fitted dose curve; in most records, active means well fitted curve in the direction sought with a large enough effect in the repeat runs; inconclusive means weak or mixed curves; inactive means no such curve, though single readings can be large; an effect the other way counts as inactive or inconclusive.

Test [1] is described as follows: qHTS assay for small molecule agonists of the p53 signaling pathway (AID 651631; calls by dose curve; further: nearly all actives have a fitted effect of over 15% in size; further: potency means the concentration at half of the fitted maximal effect). Summed up:
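HCT-116 cells carrying a stable p53 response element–beta-lactamase reporter were plated, rested 5 h at 37 °C, then exposed to compound in DMSO for 16 h at 37 °C; reporter activity was read as FRET substrate fluorescence after 2 h at room temperature.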

Test [2] in a line: qHTS assay for small molecules that induce genotoxicity in human embryonic kidney cells expressing luciferase-tagged ATAD5 (AID 651632). Further: nearly all actives have a fitted effect of over 15% in size. Further: potency means the concentration at half of the fitted maximal effect. An outline of the steps:
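Genotoxicity read-out via ATAD5-luciferase: HEK293T cells, 16 hr compound incubation at 37C, Amplite detection.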
(In general: Quantitative high-throughput screening tests each substance at several concentrations.)

Test [3] is described as follows: qHTS assay for small molecule agonists of the p53 signaling pathway - cell viability (AID 651633; calls by dose curve; further: nearly all actives have a fitted effect of over 30% in size; further: potency means the concentration at half of the fitted maximal effect). Summed up:
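p53RE-bla cells were treated with compound for 16 hours at 37 C. Cytotoxicity was then measured as CellTiter-Glo luminescence after 30 min at room temperature.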

Test [4] can be described thus: qHTS assay for small molecules that induce genotoxicity in human embryonic kidney cells expressing luciferase-tagged ATAD5 - cell viability (AID 651634; calls by dose curve; further: nearly all actives have a fitted effect of over 25% in size; further: potency means the concentration at half of the fitted maximal effect). An outline of the steps: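 Live-cell protease activity (CellTiter-Fluor, fluorescence) indicates viability. HEK293T cells with luciferase-tagged ATAD5; 15.5 hr compound treatment at 37C.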
The nature of test [5]: qHTS assay to test for compound auto fluorescence at 590 nm (red) in HepG2 cells (AID 720674). An outline of the steps: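 Fluorescence at 590 nm emission following 540 nm excitation was recorded from HepG2 wells one hour after compound transfer, with DMSO-only wells as vehicle and Rose Bengal sodium equivalency as the scale.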
A short description of test [6]: qHTS assay to test for compound auto fluorescence at 535 nm (green) in HepG2 cells (AID 720675). Further: potency means the concentration at half of the fitted maximal effect.
A short description of test [7]: qHTS assay to test for compound auto fluorescence at 460 nm (blue) in HEK293 cells (AID 720678). An outline of the steps: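 Intrinsic compound fluorescence is recorded in live HEK293 cultures after overnight incubation at 37C, 5% CO2, using excitation 405 nm and emission 460 nm. Values are referenced to triamterene.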
A short description of test [8]: qHTS assay to test for compound auto fluorescence at 590 nm (red) in HEK293 cells (AID 720679). An outline of the steps: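 Red autofluorescence, HEK293 cells: 2,000 cells/well; attach 4-5 hr 37C; add 23 nL cpd or DMSO; incubate o/n 37C 5% CO2; read Ex540/Em590; Rose Bengal sodium reference.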
Test [9] in a line: qHTS assay for small molecule disruptors of the mitochondrial membrane potential - cell viability (AID 720634; calls by dose curve; further: nearly all actives have a fitted effect of over 20% in size; further: potency means the concentration at half of the fitted maximal effect). An outline of the steps: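 Human hepatoma HepG2 cells were treated for 1 hr with test chemicals, then given m-MPI dye and CellTiter-Glo. Cell viability reflects luminescence proportional to cellular ATP.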
A short description of test [10]: qHTS assay for small molecule disruptors of the mitochondrial membrane potential (AID 720635). Further: potency means the concentration at half of the fitted maximal effect. Summed up: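 HepG2 cells exposed to compound 1 hr at 37C, then Mito-MPS dye 30 min. Ratio read of aggregate (540/590 nm) versus monomer (490/535 nm) fluorescence.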
On the % scale 0 is the no-effect control and ±100 the full control effect.

Turning to `CC1=CCC(C(C)(C)O)CC1` (centres undefined), the Potency result in [1], in test [2], in [3], in test [4], in test [5] and in test [6] was “inactive” in each case. The Potency result in [8] is “inactive”. The call in [7] was inactive.

For `C=CC(C)(CCC=C(C)C)OC(C)=O` (centres undefined), the Potency entry in test [1], in test [3], in test [9], in test [10], in test [5] and in test [6] was “inactive” throughout. The Potency result in [8] is “inactive”.

For `Cc1c(C(N)=O)cc([N+](=O)[O-])cc1[N+](=O)[O-]`, the Potency entry in [1], in [3], in test [4], in [9], in test [10] and in [5] was “inactive” each time. The Potency entry in test [6] and in test [8] was “inactive” throughout.

On to `COc1cccc2c1C(=O)c1c(O)c3c(c(O)c1C2=O)C[C@@](O)(C(=O)CO)C[C@@H]3O[C@H]1C[C@H](N)[C@H](O)[C@H](C)O1`, for which the Potency entry in test [1] was “inactive and 596 nM (active) and 243 nM (active)”; in test [2], “inactive and 376 nM (active)”; in test [10], “inactive and 2.73 µM (active)”. Also, the Potency entry in [3], in test [9], in test [5], in test [6] and in test [8] was “inactive” throughout. For the same molecule, in [7], the outcome was inactive.

Take `COc1ccc(C(=O)CC(=O)c2ccc(C(C)(C)C)cc2)cc1`: the Potency entry in test [1], in test [3], in test [4], in [5], in test [6] and in [8] was “inactive” each time. The Potency entry in [9] was “inactive and 18.5 µM (active)”; in [10], “inactive and 16.5 µM (active)”. In test [7], the outcome was inactive.

As to `CCCCC(CC)COP(=O)(OCC(CC)CCCC)OCC(CC)CCCC` (centres undefined), the Potency entry in test [1], in test [3], in [4], in test [9], in [10] and in [5] was “inactive” each time. The Potency entry in test [6] and in test [8] was “inactive” in each case. The result in test [7] was inactive.

For the molecule `CCC(C)CO` (centres undefined), the Potency result in test [1], in test [3], in test [4], in test [9], in test [10] and in [5] was “inactive” in each case. In addition, the Potency result in test [6] and in test [8] was “inactive” throughout.

With `Brc1cc(Oc2cc(Br)c(Br)c(Br)c2Br)c(Br)c(Br)c1Br`, the Potency entry in [1], in test [3], in test [4], in test [9], in test [5] and in [6] was “inactive” throughout. Further, the Potency entry in test [8] is “inactive”. The molecule was called inactive in [7].

For the molecule `CC(C)CC(C)(O)C#CC(C)(O)CC(C)C` (centres undefined), the Potency result in test [1], in [3], in test [4], in test [9], in test [5] and in [6] was “inactive” throughout. Further, the Potency entry in test [8] is “inactive”. The Potency in test [10] is 47.6 µM (active) and 48.6 µM (active). In addition, the result in [7] was inactive.

For `CC(C)Oc1ccc2c(=O)c(-c3ccccc3)coc2c1`, the Potency result in test [1], in [3], in test [4], in test [9], in [5] and in test [6] was “inactive” in each case. Besides, the Potency result in test [8] was “inactive”.

On to `O=C(c1ccc(OCCN2CCCCC2)cc1)c1c(-c2ccc(O)cc2)sc2cc(O)ccc12`, for which the Potency in [1] was 29.8 µM (active) and 68.7 µM (active) and 61.1 µM (active); in [3], 29.8 µM (active) and 61.2 µM (active) and 61.1 µM (active); in [4] it was 26.6 µM (active) and 54.5 µM (active); in test [10], 4.22 µM (active) and 1.72 µM (active) and 4.33 µM (active). For the same molecule, the Potency entry in test [9], in [5], in test [6] and in test [8] was “inactive” each time.

For `c1ccc2cc(Nc3ccc(Nc4ccc5ccccc5c4)cc3)ccc2c1`, the Potency result in [2], in [3], in test [4], in test [9], in [10] and in test [5] was “inactive” each time. In addition, the Potency entry in test [6] and in test [8] was “inactive” in each case.

For the molecule `CCCCc1oc2ccccc2c1C(=O)c1cc(I)c(OCCN(CC)CC)c(I)c1`, in test [3], the Potency is 26.6 µM (active) and 48.9 µM (active). The Potency result in test [4], in test [9], in [5], in [6] and in test [8] was “inactive” in each case.

Consider `Oc1ccc(O)cc1`, for which the Potency in [3] was 21.1 µM (active) and 13.6 µM (active) and 17.2 µM (active). For the same molecule, the Potency entry in test [4], in [9], in [10], in test [5], in test [6] and in [8] was “inactive” each time.

As to `CC(=O)O[C@]1(C(C)=O)CC[C@H]2[C@@H]3C=C(Cl)C4=CC(=O)[C@@H]5C[C@@H]5[C@]4(C)[C@H]3CC[C@@]21C`, the Potency result in test [3], in [4], in test [5], in test [6] and in test [8] was “inactive” each time. For the same molecule, in test [10], the Potency was 30.6 µM (active).

As for `CCCCC/C=C/C=C/C=O`, the Potency in [3] is 54 µM (active); in test [10] it was 60.6 µM (active) and 54.5 µM (active). The Potency entry in test [9], in test [5], in test [6] and in [8] was “inactive” each time. The outcome in test [7] was inactive.

As to `CCC(C)c1ccccc1O` (centres undefined), the Potency entry in test [3], in test [4], in test [9], in [5], in test [6] and in test [8] was “inactive” throughout. In addition, the Potency in test [10] was 54.1 µM (active) and 30.6 µM (active). In addition, the molecule was called inactive in test [7].

In the case of `Cc1ccc(C(=O)c2cc(O)c(O)c([N+](=O)[O-])c2)cc1`, the Potency in test [3] is 23.7 µM (active) and 54.5 µM (active); in test [4], 30.6 µM (active); in [10] it was 26.6 µM (active) and 4.86 µM (active). For the same molecule, the Potency entry in [9], in test [5], in test [6] and in [8] was “inactive” each time. Moreover, the call in test [7] was inactive.

Take `S=C(NC1CCCCC1)NC1CCCCC1`: the Potency entry in test [2], in [4], in test [9], in [5], in test [6] and in test [8] was “inactive” each time. Further, the Potency in [10] was 53.4 µM (active) and 54.5 µM (active). Also, in test [7], the call was inactive.

Consider `COc1c(Cl)c(Cl)c(Cl)c(Cl)c1Cl`, for which the Potency result in test [3], in test [4], in [9], in test [5], in test [6] and in test [8] was “inactive” in each case. In addition, in test [7], the molecule was classed as inactive.

Turning to `Clc1nc(Cl)c(Cl)c(Cl)c1Cl`, the Potency result in [2], in [3], in test [4], in test [9], in [5] and in [6] was “inactive” each time. Moreover, in test [8], the Potency result was “inactive”. Moreover, in test [7], the outcome was inactive.

`CC(C)OC(=O)C(C)(C)Oc1ccc(C(=O)c2ccc(Cl)cc2)cc1`: the Potency result in test [2], in test [4], in test [10], in test [5], in test [6] and in [8] was “inactive” each time. Also, the outcome in test [7] was inactive.

On to `NC=O`, for which the Potency result in test [3], in test [4], in [9], in test [10], in [5] and in [6] was “inactive” each time. The Potency result in test [8] was “inactive”. In addition, the outcome in test [7] was inactive.

For `Cc1cc2nc3c(=O)[nH]c(=O)nc-3n(C[C@H](O)[C@H](O)[C@H](O)CO)c2cc1C`, the Potency entry in [2], in test [3], in test [4], in test [9], in [5] and in test [8] was “inactive” in each case. The Potency in test [6] was 35.5 µM (active) [middle of 4 runs].

For the molecule `O=c1oc(=O)c2cc3c(=O)oc(=O)c3cc12`, the Potency result in test [2], in [4], in test [9], in test [10], in test [5] and in test [6] was “inactive” throughout. In addition, the Potency entry in test [8] is “inactive”.

As to `COc1cc([C@@H]2c3cc4c(cc3[C@H](O)[C@H]3COC(=O)[C@H]23)OCO4)cc(OC)c1OC`, the Potency entry in test [3], in test [4], in test [9], in test [5], in test [6] and in test [8] was “inactive” in each case. Besides, the Potency in test [10] is 150 nM (active) and 76.9 nM (active).
